Records with an inconclusive call do not appear. Active and inactive are the calls of the source. How the source made its calls: active means hit-call score of the fitted dose curve at least 0.9, where 1 is the maximum; inconclusive means response in the unintended direction; inactive means score below 0.9.
assay: ACEA_ER_80hr: ACEA Biosciences xCELLigence Real-Time Cell Analysis on Estrogen Receptor Agonism for Proliferation (AID 2282667); conditions: T47D proliferation, impedance (xCELLigence), 80 h
In short: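 T47D human breast cells were seeded on electrode plates, monitored overnight, then exposed continuously to compounds in eight-point 1:4 dilutions from 100 uM (max 0.5% DMSO). Impedance-based growth was read at 80 h, fitted upward relative to DMSO.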

| SMILES | AC50 | outcome |
| --- | --- | --- |
| NC(=O)C(F)(F)C(F)(F)F | 20.5 µM (active) | – |
| CC(C)Nc1ccc(Nc2ccccc2)cc1 | – | inactive |
| OCC(F)(F)OC(F)(F)C(F)(F)OC(F)(F)C(F)(F)OC(F)(F)F | – | inactive |
| N#C/C=C/c1ccccc1 | – | inactive |
| O=S(=O)(c1ccc(O)cc1)c1ccc(O)cc1 | 2.18 µM (active) | – |
| N#Cc1ccc(O)cc1 | – | inactive |
| CCOP(=O)(O)C(N)=O | – | inactive |
| C=CC(=O)OCC(CC)(COC(=O)C=C)COC(=O)C=C | – | inactive |
| CC(=O)c1ccc(-c2ccccc2)cc1 | – | inactive |
| O=P(OCC(Br)CBr)(OCC(Br)CBr)OCC(Br)CBr (centres undefined) | – | inactive |
| CCOP(=S)(OCC)SCSc1ccc(Cl)cc1 | – | inactive |
| Cc1ccc(C(=O)Cl)cc1 | – | inactive |
| FC(F)(F)c1ccc(Cl)cc1 | – | inactive |
| O=NN1CCCC1 | – | inactive |
| O=C(O)C=CC(F)(C(F)(F)F)C(F)(F)F | – | inactive |
| O=S1(=O)OCC2C(CO1)C1(Cl)C(Cl)=C(Cl)C2(Cl)C1(Cl)Cl (centres undefined) | 0.0213 µM (active) | – |
| CC(=O)CCc1ccc2c(c1)OCO2 | – | inactive |
| O=C(O)C(F)(OC(F)(F)C(F)(F)C(F)(F)F)C(F)(F)F (centres undefined) | – | inactive |
| CCCCC(CC)COC(=O)c1c(Br)c(Br)c(Br)c(Br)c1C(=O)OCC(CC)CCCC (centres undefined) | – | inactive |
| O=[N+]([O-])c1cc(Cl)ccc1Cl | – | inactive |

| SMILES | AC50 | outcome |
| --- | --- | --- |
| CC(Cl)CN(C)C (centres undefined) | – | inactive |
| C=CC(=O)OCC(F)(F)C(F)F | – | inactive |
| CCCCc1ccc(O)cc1 | 10.5 µM (active) | – |
| CCOP(=S)(S)OCC | – | inactive |
| CC(O)C(F)(F)C(F)(F)F (centres undefined) | – | inactive |
| CC(C)(C)c1ccccc1OP(=O)(Oc1ccccc1)Oc1ccccc1 | – | inactive |
| CC(O)C#N (centres undefined) | – | inactive |
| Cc1ccc2c(c1N)C(=O)c1ccccc1C2=O | – | inactive |
| CC(C)(C)N(NC(=O)c1ccc(Cl)cc1)C(=O)c1ccccc1 | – | inactive |
| O=C(CBr)OCc1ccccc1 | – | inactive |
| O=C(O)CF | – | inactive |
| OCC(F)(F)OC(F)(F)C(F)(F)OC(F)(F)C(F)(F)OC(F)(F)CO | 0.976 µM (active) | – |
| CCCCOCC1CO1 (centres undefined) | – | inactive |
| O=c1ssc(Cl)c1Cl | – | inactive |
| O=C(O)C(F)(F)OC(F)(F)C(F)(F)OC(F)(F)C(=O)O | – | inactive |
| COC(=O)C(F)(F)C(F)(F)OC(F)(C(F)(F)F)C(F)(F)OC(F)=C(F)F (centres undefined) | – | inactive |
| CCCCC(CC)COP(=O)(Oc1ccccc1)Oc1ccccc1 (centres undefined) | – | inactive |
| Nc1ccc([N+](=O)[O-])cc1Cl | – | inactive |
| CCN(CC)C1CCCCC1 | – | inactive |

Source: PubChem BioAssay (EPA / NIEHS)
